# ± gives the uncertainty stated by the source.
# System: HEK293T-Rex XBP1-RLuc
# Experiment: XBP1-RLuc splicing reporter activation, triplicate, relative to 500 nM thapsigargin (% of thapsigargin); higher = stronger IRE1/XBP1s reporter activation
# Conditions: 6.8 µM; 18 h; screen: confirmation
# Procedure: (§1)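 HEK293T-Rex cells stably expressing the ERSE-firefly luciferase (BiP promoter, ATF6-preferring) or XBP1-splicing Renilla luciferase (IRE1/XBP1s) reporter, 1536-well plates, compound at 6.8 µM for 18 hr at 37 °C; luminescence read […] and expressed as % activation = 100*(compound - median DMSO)/(median 500 nM thapsigargin - median DMSO). Primary screen was single-pass; confirmation screen in triplicate (mean ± SD).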
row,SMILES,XBP1-RLuc splicing reporter activation
1,O=C(Nc1ccc(O)cc1)c1ccc2ccccc2c1,6.41 ± 0.68
2,Cc1ccc2nc(/C(C#N)=C/c3ccc(O)c(O)c3)[nH]c2c1,16.5 ± 0.47
3,CN(c1ccccc1)S(=O)(=O)c1cccc(C(=O)NCCc2ccc(O)c(O)c2)c1,33.2 ± 0.95
4,COc1ccc(/C=C(\C#N)c2nc(-c3ccco3)cs2)cc1O,4.32 ± 0.33
5,CC(=O)Oc1cc(N2CCOCC2)c(OC(C)=O)c2c1C(=O)c1ccccc1C2=O,8.79 ± 2
6,Cc1ccc(C(=O)Nc2ccccc2N)cc1,14.1 ± 1.3
7,N#Cc1c(NC(=O)c2ccc(Br)cc2)sc2c1CCCC2,1.92 ± 0.76
8,Cc1cc2nc(/C(C#N)=C/c3ccco3)[nH]c2cc1C,4.3 ± 0.47
9,O=C(Nc1ccccc1O)c1ccc(NS(=O)(=O)c2cccc3cccnc23)cc1,14.2 ± 3.7
10,COc1ccccc1-c1cc(C(=O)Nc2cc(C)ccc2O)no1,7.78 ± 1.3
11,CC1(C)Cc2ccccc2/C(=C/C(=O)C(=O)N/N=C/c2ccc(O)c(O)c2)N1,16.2 ± 2.9
12,Cc1ccc(O)c(NC(=O)c2cc(CC(C)C)on2)c1,30.2 ± 2.4
13,N#C/C(=C/c1ccc(O)c(O)c1)c1nc2ccccc2s1,19.7 ± 0.5
14,CS(=O)(=O)c1ncc(Cl)c(C(=O)C(C#N)c2nc3ccccc3s2)n1 (stereo not drawn),19.5 ± 4.9
15,c1ccc2cc(-c3cnnc(N4CCOCC4)n3)ccc2c1,1.22 ± 0.96
16,CC(=Nc1ccc(O)cc1)c1sc2ccccc2c1O,15.7 ± 4.1
17,CCOc1cc(/C=C2/NC(=O)N(c3cccc(Cl)c3)C2=O)ccc1O,22.9 ± 1.5

# System: HEK293T-Rex ERSE-FLuc
# Experiment: ERSE-FLuc reporter activation, triplicate confirmation, relative to 500 nM thapsigargin (% of thapsigargin); higher = stronger ATF6/ERSE reporter activation
# Conditions: 6.8 µM; 18 h; screen: confirmation
# Procedure: as §1
row,SMILES,ERSE-FLuc reporter activation
1,CCOc1cc(C2C(C(=O)OC3CCCCC3)=C(C)NC3=C2C(=O)CC(c2ccc(OC)cc2)C3)cc(Br)c1O (stereo not drawn),27.2 ± 9.1
2,O=C1NC(=Nc2ccccc2)S/C1=C/c1ccc(O)c(O)c1,38.4 ± 10
3,CCc1nc2sc(C(=O)c3ccccc3)c(N)c2cc1C,26.2 ± 2.5
4,COc1ccc(/C=C(\C#N)c2nc(-c3ccco3)cs2)cc1O,35.1 ± 3.9
5,CC(=O)Oc1cc(N2CCOCC2)c(OC(C)=O)c2c1C(=O)c1ccccc1C2=O,45 ± 8
6,CC1(C)Cc2ccccc2/C(=C/C(=O)C(=O)N/N=C/c2ccc(O)c(O)c2)N1,30.1 ± 8.7
